We go through 8 compounds from PubChem BioAssay (NCI).

This is part of a sample that, as a whole, favours compounds with a hit. Of some 83,000 tested, about 20% had one in any assay.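 In brief: 96-well plates, 48 h treatment, single concentration, percent growth endpoint.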 A number with no mark means an inactive call. The source made the active and inactive calls. How the source made its calls: active means growth percent below 10; inactive means the rest.

Common to all, as to assay: NCI-60 one-dose screen, 48 h (100 = growth as untreated, 0 = no growth, -100 = all killed)
What all share (settings): 10 µM unless noted

Test [1] concerns NCI-H23 lung.
Test [2] deals with NCI-H226 lung.
The test system of test [3] is NCI-H322M lung.
Test [4] deals with HOP-62 NSCLC.
Test [5] concerns NCI-H460 lung.
Test [6] deals with HOP-92 NSCLC.
Test [7] relates to NCI-H522 lung.
For test [8], the system named is 786-0 renal.
In test [9] the test system is COLO 205 colon.
Test [10] has as its system DU-145 prostate.
Test [11] deals with K-562 leukemia.
For test [12], the system named is MALME-3M melanoma.
For test [13], the system named is MDA-MB-231 breast.
Test [14] relates to RXF 393 renal.
Test [15] concerns SF-268 CNS.
Test [16] has as its system SF-295 CNS.
Test [17] concerns SF-539 CNS.
Test [18] has as its system UACC-257 melanoma.
Test [19] has as its system M14 melanoma.
For test [20], the system named is A549/ATCC NSCLC.

Regarding `Clc1ccccc1C(c1ccccc1)(c1ccccc1)n1ccnc1`, the growth in test [1] is 41.9%; in [2], 29.2%; in [3], 61.8%; in test [4], 34.3%; in [5] it was 51.4%; in [6], 19.7%. Moreover, the growth in test [7] was 28.1%; in [8], 48.3%; in test [9], 24%; in test [10], 60.1%; in test [11], 17%; in test [12], 39.7%. Further, the growth in test [13] was 59.1%; in test [14], 23.6%; in test [15], 57.5%; in test [16] it was 19%; in test [17] it was 52%; in test [18], 54.4%. Moreover, the growth in test [19] is 31%.
In the case of `c1ccc2sc(SSN3CC4CCC(CC4)C3)nc2c1`, the growth in [1] was 107%; in test [2] it was 100%; in [3], 96%; in [4] it was 119%; in test [5], 115%; in test [6] it was 110%. Further, the growth is 28.9% in test [7]; 129% in test [8]; 128% in test [9]; 128% in [10]; 91.8% in test [11]; 101% in test [12]. The growth in test [13] is 101%; in test [14], -29.5% (active); in [15] it was 122%; in test [16] it was 108%; in test [17], 94.9%; in test [18], 120%. The growth in test [19] was 110%.
Regarding `O=C(c1ccccc1)c1ccc(O)c2ncccc12`, the growth in test [1] was 19.9%; in [2], 29.3%; in test [3] it was 44.6%; in [4], 38.6%; in [5], 13.7%; in test [6] it was 49.6%. The growth in test [20] is 30.2%; in test [8] it was 31.6%; in [9], 104%; in test [11], 15%; in test [12], 56.1%; in [13], 38.2%. Moreover, the growth is 41.8% in [14]; 34.3% in [15]; 74.6% in [16]; 21.6% in test [17]; 17.3% in test [18]; 35.5% in test [19].
Turning to `O/N=C1\c2ccccc2-c2ccc(F)cc21`, the growth was 99.4% in [1]; 82.5% in test [2]; 92.5% in [3]; 95.9% in test [4]; 98.9% in test [5]; 94.7% in test [6]. The growth in test [7] is 100%; in test [20], 100%; in test [8] it was 104%; in [9], 73.7%; in [11], 99.1%; in [12], 114%. For the same compound, the growth in test [13] was 88.2%; in test [14], 111%; in test [16] it was 117%; in test [17], 97%; in test [18] it was 110%; in test [19], 107%.
On to `S=c1[nH]c2cc(Cl)ccc2s1`, for which the growth in test [1] was 105%; in [2], 91.4%; in test [3], 94.4%; in [4] it was 98.1%; in test [5] it was 118%; in test [6], 68.4%. The growth in [20] is 108%; in [8] it was 107%; in test [9], 92.9%; in test [10] it was 104%; in test [11] it was 111%; in test [12] it was 102%. For the same compound, the growth in [13] is 99.9%; in test [14], 121%; in test [15], 94.2%; in test [16], 103%; in test [17] it was 100%; in [18], 108%. Besides, the growth in test [19] was 108%.
`C/C=C/c1cc2c(c(=O)o1)C(=O)[C@@H](O)[C@H](C)O2`: the growth in [1] was 77.9%; in test [2] it was 79.6%; in [3] it was 94.6%; in test [4], 101%; in test [5], 81.6%; in [7], -69% (active). Further, the growth in [20] was 97.2%; in test [8], 78.4%; in test [9], 35.6%; in test [10], 27.6%; in test [11], -4.98% (active); in test [12], 19.7%. Also, the growth was 90.1% in test [13]; 52.7% in test [14]; 88.4% in test [15]; 96.1% in test [16]; 87.7% in test [17]; 86.7% in test [18]. The growth in test [19] is -3.06% (active).
With `C/C(=N/NC(N)=S)c1ccc(C)cc1`, the growth in test [1] was 95.4%; in [2] it was 83.5%; in test [3] it was 106%; in test [4] it was 87.8%; in test [5], 100%; in [7], 94.5%. The growth is 87.6% in test [20]; 101% in [8]; 99.1% in [9]; 100% in test [10]; 58% in test [11]; 102% in [12]. The growth in [13] was 97.4%; in [14] it was 97.4%; in test [15], 98.7%; in test [16], 93.3%; in test [17], 100%; in [18], 89.2%. The growth in test [19] is 82.7%.
In the case of `Oc1ccccc1N=Cc1ccccc1`, the growth in test [1] was 64.2%; in [2], 86.3%; in test [3], 87.5%; in test [4], 99.1%; in test [5], 94.4%; in [6] it was 102%. Further, the growth in test [7] is 81.1%; in test [20], 98.2%; in test [9], 125%; in test [10], 83.5%; in test [11], 48.6%; in [12], 95.6%. For the same compound, the growth is 117% in [14]; 89.9% in [15]; 111% in test [16]; 108% in test [17]; 94.3% in [18]; 87.6% in [19].
